# In the library only some 3.5% were active in any assay of this set; here they are far more common.
# MITF inh – human MITF inhibition, primary screen | O75030 | AID 1259374 | inhibition, % at 2.6 µM | AlphaScreen MITF homodimerization, bead proximity signal | 0.91% of 650,000 active; in the data active = inhibition above about 50%;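 note: 0% = vehicle wells with protein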
# GPR151 ag – human GPR151 activation. Q8TDV0. PathHunter beta-arrestin GPR151 cells, luminescence. activation, % at 11.2 µM. 1% of 650,000 active. AID 1508602; in the data active = activation above about 4.9%;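 note: 0% = median of compound wells and 100% = cells with positive control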
# Target sequence (Q8TDV0 whole entry, looked up): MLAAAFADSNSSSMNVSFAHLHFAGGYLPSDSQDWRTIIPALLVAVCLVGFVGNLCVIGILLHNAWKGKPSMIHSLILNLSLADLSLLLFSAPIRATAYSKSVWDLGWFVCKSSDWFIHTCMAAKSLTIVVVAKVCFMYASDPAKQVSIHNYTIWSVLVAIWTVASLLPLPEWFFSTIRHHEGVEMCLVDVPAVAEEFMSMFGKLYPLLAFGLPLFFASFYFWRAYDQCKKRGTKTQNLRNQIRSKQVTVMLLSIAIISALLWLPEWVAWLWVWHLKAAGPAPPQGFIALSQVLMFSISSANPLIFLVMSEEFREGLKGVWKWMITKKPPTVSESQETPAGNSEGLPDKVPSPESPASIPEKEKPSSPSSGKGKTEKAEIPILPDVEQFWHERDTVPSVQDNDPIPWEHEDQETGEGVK
# TEAD-YAP inh – TEAD-YAP interaction inhibition. HEK-TIYL cells, TEAD-Gal4/YAP UAS-luciferase luminescence. inhibition, % at 9.12 µM. 1.4% of 640,000 active. AID 1259422; in the data active = inhibition above about 32%;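 note: 0% = median of test compound wells and 100% = reference inhibitor wells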
# FBW7 activator – activators of human E3 ligase FBW7 | Q969H0 | AlphaScreen FBW7–phospho-cyclin E peptide binding, activator screen | normalized activity (activation), % at 26.1 µM | 0.13% of 650,000 active | AID 1259310; in the data active = normalized activity above about 1.9%;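 note: purified mutant Fbw7 with reduced substrate affinity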
# MITF confirm – human MITF inhibition, confirmation; shares compounds with MITF inh; inhibition, % at 2.6 µM; AlphaScreen MITF homodimerization, biotin/His-MITF beads; 16% of 4,700 active;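 active = inhibition above a cutoff derived from the DMSO control wells, cut at about 28% in these data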;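 note: 0% = MITF dimer wells with DMSO only; inhibitors lower the bead chemiluminescence by keeping MITF from dimerizing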
# AS interf DR – counter-screen: compounds optically interfering with AlphaScreen; AID 1259373; shares compounds with MITF inh; IC50, µM; AlphaScreen optical interference counterscreen, cell-free; 6% of 480 active; call rule not given here
# AlphaScreen intf2 – counter-screen: compounds optically interfering with AlphaScreen; shares compounds with MITF inh; LysRS AlphaScreen counterscreen, signal interference, triplicate; inhibition, % at 2.6 µM; 7.6% of 4,700 active; AID 1259376;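 active = inhibition above a cutoff derived from the DMSO control wells, cut at about 30% in these data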
# * marks the source's active call; other numbers are inactive results; / = not tested or not shown.
SMILES,MITF inh,GPR151 ag,TEAD-YAP inh,FBW7 activator,MITF confirm,AlphaScreen intf2,others
COc1ccc(C)cc1NS(=O)(=O)c1ccc(SC)cc1,23,0,8,0,/,/,
CCC(=O)c1ccccc1OCCCCN1CCN(CC)CC1,60*,4,8,0,18,13,
CC1CN(C(=O)c2cccs2)CC(C)O1 (configuration not stated),2,-1,9,0,/,/,
CCOc1cc(C2NC(=S)NC(C)=C2C(=O)Nc2ccccc2)ccc1OCc1ccccc1 (configuration not stated),9,0,-6,0,/,/,
O=S(=O)(c1ccccc1)N1CCN(C2CCCCCC2)CC1,59*,1,-4,0,-14,-2,
Fc1cccc(/C=N/Nc2ncnc3nc[nH]c23)c1,9,-7,9,0,/,/,
CCCC1=C(C(=O)OCC)C(c2ccsc2)C(C#N)=C(N)O1 (configuration not stated),-3,2,0,0,/,/,
COc1cccc(CN2CCNC(=O)C2CC(=O)N(C)Cc2ccno2)c1 (configuration not stated),-11,-1,-5,0,/,/,
Cc1cc(C)c(OCCCCN2CCNCC2)c(Cl)c1,70*,-1,-10,0,5,0,
CCN1CCN(CCOc2cc(C)ccc2Cl)CC1,72*,1,1,-1,8,17,
O=[N+]([O-])c1ccc(S(=O)(=O)N2CCN(C3CCCC3)CC2)cc1,53*,0,3,0,-6,-4,
Cc1ccc(CNC(=O)COC(=O)c2cccs2)cc1,8,0,3,0,/,/,
Cc1cccc(C)c1NC(=O)COc1ccccc1OCC(C)C,10,-2,12,0,/,/,
Cc1cccc(Nc2c([N+](=O)[O-])cc([N+](=O)[O-])c3nonc23)c1,56*,0,-14,0,-5,6,
O=C(c1ccncc1)N1CCN(Cc2cccc(Oc3ccccc3)c2)CC1,35,-1,7,1,/,/,
C/C(=N\Nc1ccc(C(F)(F)F)cc1[N+](=O)[O-])C1CC1,8,4,7,0,/,/,
CCOc1cc(CN2CCN(S(C)(=O)=O)CC2)ccc1OC,55*,-1,-15,0,-9,-2,
FC(F)(F)c1ccc(Cn2cnc3c(Nc4ccc(N5CCOCC5)cc4)nc(N4CCOCC4)nc32)cc1,10,2,-1,0,/,/,
O=C(NCc1ccco1)Nc1c[nH]c2cccnc2c1=O,59*,-1,-4,-1,81*,87*,
CN1CCN(C(CNC(=O)Nc2ccc(F)cc2)c2ccc3c(c2)CCN3C)CC1 (configuration not stated),0,0,1,0,/,/,
O=C(CNCCN1CCCCC1)Nc1ccccc1N1CCCCC1,85*,1,6,0,6,13,
CSc1ccc(CN2CCC(N3CCCCC3)CC2)cc1,13,0,-3,0,/,/,
O=C1c2ccc(-c3nc4ccccc4o3)cc2C(=O)N1c1ccc(Sc2ccc([N+](=O)[O-])cc2)cc1,13,-1,-8,0,/,/,
C/C(=N\NC(=O)CN1CCOCC1)c1ccc(C(C)C)cc1,8,0,-11,1,/,/,
C/C=C/c1ccc(OCCCN2CCN(CC)CC2)c(OC)c1,63*,0,-9,0,7,19,
SMILES,MITF inh,GPR151 ag,TEAD-YAP inh,FBW7 activator,MITF confirm,AlphaScreen intf2,others
Cc1ccccc1CN1CCN(Cc2ccccc2C(F)(F)F)CC1,80*,-1,0,0,-2,13,
COc1cc(C(C)=O)ccc1OCCN1CCN(Cc2ccccc2)CC1,62*,-1,11,1,6,10,
COc1ccc(-n2nc3c(c2NC(=O)C(C)C)CS(=O)C3)cc1 (configuration not stated),-6,-1,8,0,/,/,
OC(CON=C1c2ccccc2-c2ccccc21)CN1CCNCC1 (configuration not stated),77*,1,-4,-1,12,12,
COc1cc(CN2CCN(Cc3cccc(C)c3)CC2)cc2c1OCO2,58*,1,1,0,1,-1,
Cc1cc(NCc2ccccc2F)n2ncnc2n1,51*,0,0,2,3,11,
CCN(CC)S(=O)(=O)c1cccc(-c2cn3cccnc3n2)c1,7,-1,7,0,/,/,
CCN1CCN(CCOCCOc2ccccc2Br)CC1,56*,1,4,0,13,15,

# High-throughput results: PubChem BioAssay, The Scripps Research Institute Molecular Screening Center
